Bioassay records as filed in PubChem BioAssay.
LAP4-GFP MLPCN – yeast TOR pathway LAP4-GFP modulation | S. cerevisiae LAP4-GFP multiplex, flow cytometry GFP, 3 h; median GFP as percent of DMSO wells | GFP response vs DMSO, % at 10 µM | 320,000 compounds, 0.34% hits | AID 2023;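 active means GFP response vs DMSO above a set limit, about the screen mean plus 3 SD, cut at about 150% in these data; inconclusive means under 70 cell events counted for the yeast strain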
AGP1-GFP MLPCN – yeast TOR pathway AGP1-GFP modulation; 320,000 compounds, 0.02% hits; GFP response vs DMSO, % at 10 µM; S. cerevisiae AGP1-GFP multiplex flow cytometry, 3 h; GFP as percent of DMSO wells;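 active means GFP response relative to DMSO above a set limit, near screen average plus 3 SD, cut at about 150% in these data; inconclusive means fewer than 70 cells counted for the yeast strain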;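 further: median GFP channel fluorescence of the gated AGP1 strain per well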
RPL19A-GFP yeast – alters RPL19A-GFP fluorescence in TOR pathway yeast screen | S. cerevisiae RPL19A-GFP strain, flow cytometry, 3 h; hits give low values | percent response vs DMSO, % at 10 µM | 330,000 compounds, 0.3% hits | AID 2025;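 active means percent response vs DMSO below 50%; inconclusive means fewer than 70 events counted for the yeast strain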;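 further: median channel GFP fluorescence of the barcoded RPL19A-GFP strain; lower means less RPL19A-GFP as with rapamycin TOR inhibition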
CIT2 TOR yeast – yeast TOR pathway CIT2-GFP modulation. S. cerevisiae CIT2-GFP strain, flow cytometry, 3 h; 100 means same as DMSO wells. GFP response vs DMSO, % at 10 µM. 320,000 compounds, 0.065% hits;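 active means GFP response relative to DMSO above a set limit, near the screen mean plus 3 SD, cut at about 150% in these data; inconclusive means Fewer than 70 cells measured for a yeast strain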;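 further: ratio of well median GFP fluorescence to mean of DMSO wells on the plate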
MEP2 TOR yeast – alters MEP2-GFP fluorescence in TOR pathway yeast screen; 330,000 compounds, 0.51% hits; GFP response vs DMSO, % at 10 µM; S. cerevisiae MEP2-GFP strain, flow cytometry GFP, 3 h; 100% = DMSO control level; AID 2016;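 active means GFP response versus DMSO above a set limit, roughly screen mean plus 3 SD, cut at about 180% in these data; inconclusive means fewer than 70 cells counted for a yeast strain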;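 further: median GFP fluorescence of the barcode-gated MEP2-GFP cells per well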
LAP4-GFP pick2 – second confirmation of modulators of TOR reporter LAP4-GFP in yeast; shares compounds with LAP4-GFP MLPCN; S. cerevisiae LAP4-GFP strain, flow cytometry GFP, 3 h; GFP response vs DMSO, % at 10 µM; 590 compounds, 20% hits; AID 2621;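 active means GFP signal as percent of the solvent control above about 150%, meaning raised reporter expression, limit read from the data; inconclusive means fewer than 70 cells counted in the well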
MEP2-GFP pick2 – reconfirmed MEP2-GFP TOR pathway modulator in yeast | 590 compounds, 10% hits | GFP response vs DMSO, % at 10 µM | shares compounds with LAP4-GFP MLPCN | S. cerevisiae MEP2-GFP strain, flow cytometry GFP, 3 h | AID 2622;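 active means GFP signal above 150% of the solvent control wells, that is a rise of more than half; inconclusive means fewer than 70 yeast cells counted in the well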;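 further: median channel GFP fluorescence of all gated yeast cells per well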
RPL19A-GFP pick2 – reconfirmed modulator of RPL19A-GFP TOR reporter in yeast; 590 compounds, 3% hits; shares compounds with LAP4-GFP MLPCN; GFP response vs DMSO, % at 10 µM; S. cerevisiae RPL19A-GFP strain, flow cytometry GFP, 3 h; hits give low values; 100% means same as DMSO wells; AID 2623;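 active means under 65% GFP response relative to DMSO; inconclusive means yeast strain with under 70 measured events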;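 further: median GFP channel fluorescence per well over the all cells gate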
CIT2-GFP pick2 – second confirmation of modulators of TOR reporter CIT2-GFP in yeast; GFP response vs DMSO, % at 10 µM; 590 compounds, 8% hits; S. cerevisiae CIT2-GFP strain, flow cytometry GFP, 3 h; DMSO control wells read 100%; shares compounds with LAP4-GFP MLPCN; AID 2624;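 active means GFP response vs DMSO above about 150%, limit read from the data; inconclusive means fewer than 70 events counted for a yeast strain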;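 further: median green fluorescence per well over all gated yeast cells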
AGP1 GFP CP2 – second confirmation of modulators of TOR reporter AGP1-GFP in yeast; shares compounds with LAP4-GFP MLPCN; S. cerevisiae AGP1-GFP strain, flow cytometry GFP, 3 h; percent response vs DMSO, % at 10 µM; 590 tested, under 10 active; AID 2643;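 active means over 150 percent of DMSO response; inconclusive means yeast strain measured with under 70 events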;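 further: median GFP channel fluorescence over all cells without mother daughter split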
s288c autofluor – compound is autofluorescent in yeast s288c cells; shares compounds with LAP4-GFP MLPCN; S. cerevisiae s288c, 520 nm autofluorescence, flow cytometry, 3 h; hits give high values; zero means same as solvent-only cells; fluorescence change (kMESF span) at 33 µM; 610 tested, under 10 active; AID 2757;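 active means fluorescence span over the dose series, or activity score, above about 33, limit read from the data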
Yeast autofl DR – yeast s288c autofluorescence artifact in dose response; shares compounds with LAP4-GFP MLPCN; 110 tested, under 10 active; fluorescence change (span) at 33 µM; AID 488829; S. cerevisiae s288c parental, compound autofluorescence, flow cytometry, 3 h;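 active means fluorescence change span, or the activity score built from it, above 25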
TORC1 bypass – wildtype yeast growth loss with TORC1 bypass cells unaffected. shares compounds with LAP4-GFP MLPCN. S. cerevisiae BY4741 spot growth rating, 48-72 h; hits give low values. growth rating (0-3) at 30 µM. 120 tested, under 10 active. AID 504456;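 active means growth rating at most 1 for wild type yeast while the TORC1 bypass strain still grows fully, rated 3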
Numbers stand for hits; . = inactive; ? = inconclusive; / = not tested or not shown; + = active, no number; [ ] = dose if it differs, or a comment. Sampled rows, rich in hits. Any-hit rate of the full collection: about 0.92%.

SMILES | LAP4-GFP MLPCN | AGP1-GFP MLPCN | RPL19A-GFP yeast | CIT2 TOR yeast | MEP2 TOR yeast | LAP4-GFP pick2 | MEP2-GFP pick2 | RPL19A-GFP pick2 | CIT2-GFP pick2 | AGP1 GFP CP2 | s288c autofluor | others
O=C(CCNS(=O)(=O)c1ccc(Cl)cc1)NCc1cccs1 | . | . | . | . | . | / | / | / | / | / | /
CSc1nc(Cc2ccc(Cl)cc2)nc2ccccc12 | 161.4 | . | . | . | . | . | . | . | . | . | /
Cc1ccc(C(=O)Oc2oc(-c3ccccc3)nc2C=Nc2ccc(N(C)C)cc2)cc1 | . | . | . | . | . | / | / | / | / | / | .
O=C(C#Cc1ccccc1)c1cccc([N+](=O)[O-])c1 | 202 | . | . | . | . | / | / | / | / | / | .
Cc1ccsc1/C=c1\sc2ncnn2c1=O | . | . | . | . | . | / | / | / | / | / | /
Cc1ccc(S(=O)(=O)Cc2cc(F)c([N+](=O)[O-])cc2[N+](=O)[O-])cc1 | 172 | . | . | . | . | / | / | / | / | / | .
CCOC(=O)N1CCN(c2c(N3CCN(c4ccccc4F)CC3)c(=O)c2=O)CC1 | . | . | . | . | . | / | / | / | / | / | /
Cc1nc(NCCc2ccccc2)sc1C(=O)N(C)C | . | . | . | . | . | / | / | / | / | / | /
CCCOCc1ccc(O)c2ncccc12 | . | . | . | . | . | / | / | / | / | / | /
Cc1cccc(C)c1NC(=O)c1ccc(OCc2c(C)noc2C)cc1 | . | . | . | . | . | / | / | / | / | / | /
O=c1[nH]c(NCc2ccccc2)nc2c1CCC2 | . | . | . | . | . | / | / | / | / | / | /
Cc1ccc(N=Nc2ccc(O)c3ncccc23)cc1C | . | . | . | . | . | / | / | / | / | / | /
CCc1noc(C)c1C(=O)Nc1nc2c(F)cc(F)cc2s1 | 163 | . | . | . | . | . | . | . | . | . | /
Oc1c(Br)cc(Br)cc1C=Nc1cccnc1 | . | . | . | . | . | . | . | . | . | . | /
CCc1nc(Nc2ccc(N3CCN(C(C)=O)CC3)cc2)c2oc3ccccc3c2n1 | . | . | . | . | . | / | / | / | / | / | /
CNc1nc(N)c([N+](=O)[O-])c(Nc2cccc(Cl)c2)n1 | . | . | . | . | . | / | / | / | / | / | / | Yeast autofl DR=.;TORC1 bypass=.
S=c1[nH]nc(-c2cc3c(s2)-c2ccccc2CC3)o1 | . | . | . | . | . | / | / | / | / | / | /
COCCNc1nc(C)cc(-c2cc(C(=O)NC3CCCC3)on2)n1 | . | . | . | . | . | / | / | / | / | / | /
O=C(Nc1ccc(C(=O)N2CCCC2)cc1)c1ccccc1Br | . | . | . | . | . | / | / | / | / | / | /
Cc1cc2c(cc1S(=O)(=O)CCC(=O)Nc1cccc(C(F)(F)F)c1)OCC(=O)N2 | . | . | . | . | . | / | / | / | / | / | /
CCc1nc2oc3ccc(C)cc3c(=O)c2cc1C(=O)OC | . | . | . | . | . | / | / | / | / | / | /
O=c1[nH]ncn1-c1ccccc1C(F)(F)F | . | . | . | . | . | / | / | / | / | / | /
COc1cccc(/C=C2/SC(=S)N(CCCC(=O)Nc3ccc(O)cc3)C2=O)c1 | . | . | . | . | . | / | / | / | / | / | /
COc1ccc(/C=C2\C(=O)ON=C2c2ccccc2)cc1 | 168 | . | . | . | . | 160 | . | . | . | . | .
O=C(Nc1ccc(C(=O)N2CCCCC2)cc1)c1ccccc1Br | 152 | . | . | . | 218 | . | . | . | . | . | /
SMILES | LAP4-GFP MLPCN | AGP1-GFP MLPCN | RPL19A-GFP yeast | CIT2 TOR yeast | MEP2 TOR yeast | LAP4-GFP pick2 | MEP2-GFP pick2 | RPL19A-GFP pick2 | CIT2-GFP pick2 | AGP1 GFP CP2 | s288c autofluor | others
Cc1[nH]n(-c2ccccc2)c(=O)c1C(c1ccccc1[N+](=O)[O-])C(C#N)C#N (configuration not stated) | 168 | . | . | . | . | / | / | / | / | / | .
CCOC(=O)c1nn(-c2ccc(OCC)cc2)c2nc(-c3cccc(OC)c3)c(C#N)c(=O)n12 | . | . | . | . | . | / | / | / | / | / | /
O=C(NC(=S)NNC(=O)c1cnccn1)c1ccc(F)cc1 | 232 | . | . | . | . | / | / | / | / | / | . | Yeast autofl DR=.;TORC1 bypass=.
CCC(C)/C(C)=N/NC(=O)c1ccc(COc2ccc(Cl)c(C)c2)cc1 (configuration not stated) | 206 | . | . | . | . | . | 175 | . | . | . | .
Cc1cccc(NC(=O)CCc2nnc3ccc(N4CCC(C)CC4)nn23)n1 | . | . | . | . | . | / | / | / | / | / | /
Cc1cccc(Nc2nc(-c3ccccn3)cs2)n1 | 173 | . | . | . | . | / | / | / | / | / | .
Cn1ccc(C(=O)Oc2ccc(C(=O)Nc3ccc(F)cc3F)cc2)n1 | . | . | . | . | . | / | / | / | / | / | /
CCn1c(=O)c([N+](=O)[O-])c(Cl)c2ccccc21 | . | . | . | . | . | . | . | . | . | . | /
Oc1ccc2ccccc2c1/C=N/Nc1nnc(-c2ncc[nH]2)c2ccccc12 | 277 | . | . | . | 194 | / | / | / | / | / | 40
CNc1nc(N)c([N+](=O)[O-])c(Nc2ccc(Cl)cc2)n1 | / | / | / | / | / | / | / | / | / | / | / | Yeast autofl DR=.;TORC1 bypass=.
O=C(Oc1ccc(Cl)c2cccnc12)c1cccc([N+](=O)[O-])c1 | . | . | . | . | . | / | / | / | / | / | /
CCOc1ccc(Nc2nc(NC)nc(N)c2[N+](=O)[O-])cc1 | / | / | / | / | / | / | / | / | / | / | / | Yeast autofl DR=.;TORC1 bypass=.
CC(C)(C)C(=O)C(Cl)C(=O)Nc1ccccc1 (configuration not stated) | 285.5 | . | . | . | . | / | / | / | / | / | . | Yeast autofl DR=.;TORC1 bypass=.
